Source: PubChem BioAssay
HepG2 tox – HepG2 cytotoxicity, counter-screen for TGF-b inhibitors; HepG2 CAGA-GFP viability, ATP luminescence, 18 h; Potency, µM (series often up to 46.1 µM), usual class: cytotoxic; hit rate 0.76% among 410,000
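CellTiter-Glo luminescence gave cytotoxicity after 18 hours at 37 degrees C. The cells were HepG2 CAGA-GFP in 1% FBS DMEM, stimulated with 500 pg/mL TGF-beta after compound addition. %Activity was normalised to no-cell wells (complete cell-killing) and DMSO (no toxicity), and curves were fitted and classified.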
TDP1 cell noCPT – qHTS for Inhibitors of human tyrosyl-DNA phosphodiesterase 1 (TDP1): qHTS in cells in absence of CPT; DT40 Tdp1-/- hTDP1 cells, no CPT, ATP luminescence, 48 h; Potency, µM (doses to about 46.2 µM), actives largely listed as inhibitors; hit rate 15% among 420,000; note: nearly all actives have a fitted effect of over 55% in size
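Growth of hTDP1-complemented DT40 Tdp1-knockout cells is measured by ATP luminescence after at least 48 hr compound exposure at 37 °C, with DMSO substituting for the 20 nM CPT used in the parallel screen.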
TGFb inhibitor – inhibitors of TGF-b signaling; AID 588855; hit rate 1.2% among 410,000; Potency, µM (highest dose often 46.1 µM), usual class: inhibitors; HepG2 CAGA-GFP TGF-b/SMAD3 reporter, GFP fluorescence, 18 h; TGF-beta stimulated, 500 pg/mL final; note: nearly all actives have a fitted effect of over 65% in size
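Per well, imaged GFP fluorescence of HEPG2 CAGA-GFP cells gives the signal; cells get compound, then TGF-beta (500 pg/mL final), 18 h at 37 degrees C; %Activity versus -TGF-beta and +DMSO controls.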
IL1B secr inh – blocks inflammasome-driven IL-1 beta release | hit rate 4.7% among 360,000 | AID 743279 | activity change, % at 57.5 µM | THP-1 LPS/ATP IL-1B secretion, AlphaLISA, 16 h; hits give low values; in the data active = activity change below about -50%; inconclusive = mostly about -30% to -49%
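Secreted IL-1B measured by AlphaLISA bead assay after 16 h compound exposure of THP-1 cells; compounds (final up to 57.5 uM) added 1 h before LPS (250 ng/mL) and ATP (1.25 mM) stimulation; lower signal means less secretion.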
TDP1 block – blocks human tyrosyl-DNA phosphodiesterase 1; Q9NUW8; recombinant TDP1, AlphaScreen DNA substrate cleavage; Potency, µM (series often up to 130 µM), hits mostly inhibitors; hit rate 0.28% among 350,000; note: nearly all actives have a fitted effect of over 40% in size
Target sequence (Q9NUW8 whole entry, looked up): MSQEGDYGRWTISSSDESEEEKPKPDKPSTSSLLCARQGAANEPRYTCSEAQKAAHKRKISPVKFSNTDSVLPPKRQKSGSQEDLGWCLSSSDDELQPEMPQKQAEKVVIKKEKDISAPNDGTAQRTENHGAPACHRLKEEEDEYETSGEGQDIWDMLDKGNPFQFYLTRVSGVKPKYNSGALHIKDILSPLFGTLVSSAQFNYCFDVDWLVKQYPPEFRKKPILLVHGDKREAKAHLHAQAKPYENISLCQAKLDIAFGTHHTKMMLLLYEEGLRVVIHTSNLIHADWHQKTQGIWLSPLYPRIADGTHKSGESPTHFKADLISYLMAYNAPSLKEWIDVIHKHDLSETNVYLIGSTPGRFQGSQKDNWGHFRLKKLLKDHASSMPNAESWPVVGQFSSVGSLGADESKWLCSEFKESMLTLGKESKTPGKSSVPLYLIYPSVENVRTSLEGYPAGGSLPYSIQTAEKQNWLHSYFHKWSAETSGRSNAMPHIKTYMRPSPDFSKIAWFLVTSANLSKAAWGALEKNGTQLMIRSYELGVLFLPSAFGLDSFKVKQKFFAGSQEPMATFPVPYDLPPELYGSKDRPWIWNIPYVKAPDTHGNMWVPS
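Compounds were preincubated with Tdp1 (1 nM final) for 15 min at room temperature before substrate (15 nM final) started a 5 min reaction; beads (10 ug/ml final) were then added for 10 min before AlphaScreen detection.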
TDP1 cell CPT – growth inhibition of DT40 Tdp1-/-;hTDP1 cells with camptothecin (screen for TDP1 inhibitors); chicken DT40 Tdp1-/-;hTDP1 cells + 20 nM CPT, ATP luminescence, 48 h; Potency, µM (doses to about 46.2 µM), actives largely listed as inhibitors; hit rate 12% among 420,000; AID 686979; note: nearly all actives have a fitted effect of over 55% in size
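Chicken DT40 Tdp1-/- cells complemented with human TDP1, 400 cells/well, exposed to compounds plus 20 nM camptothecin for at least 48 h at 37 C; viability read as ATP content by CellTiter-Glo luminescence.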
A number is an active result. Rows were chosen to be rich in hits. Some 18% of all compounds tested hit in one or more screens of this group. Unless noted, calls come from the whole dose curve; as a rule, active = well fitted curve in the direction sought with a large enough effect; inconclusive = small, poorly fitted or top-dose-only effect, or another doubt; inactive = no such curve, though single readings can be large; an effect the other way counts as inactive or inconclusive.

Screening CCN1C(=O)C2(Nc3ccccc3-c3nc4ccccc4n32)c2cc(OC)ccc21 (configuration not stated) returned HepG2 tox inactive, TDP1 cell noCPT inactive, TGFb inhibitor inactive, IL1B secr inh inconclusive, TDP1 block inactive and TDP1 cell CPT inactive.
`CCCc1c(-c2cccc(Br)c2)ncn1Cc1cccc(-c2ccccc2)c1` gave TDP1 cell noCPT 21µM, IL1B secr inh inactive and TDP1 cell CPT 16µM.
Cc1ccc(C)c(C(C)NC(=S)NCc2ccc(F)cc2)c1 (configuration not stated) was read as HepG2 tox inactive, TDP1 cell noCPT inconclusive, TGFb inhibitor inconclusive, IL1B secr inh inactive, TDP1 block inactive and TDP1 cell CPT 23µM.
Cc1cnc(CNc2ccnc(-c3ccccc3C(F)(F)F)n2)cn1 was read as TDP1 cell noCPT inactive and TDP1 cell CPT inactive.
`Cc1noc(C)c1CC(=O)NCC1Cc2cc(-c3cccc(OC(F)(F)F)c3)ccc2O1` (configuration not stated) gave TDP1 cell noCPT 10µM and TDP1 cell CPT inconclusive.
For COc1ccccc1N1C(=O)c2cccc3c(C(=O)O)ccc(c23)C1=O the results were HepG2 tox inactive, TDP1 cell noCPT inactive, TGFb inhibitor inactive, IL1B secr inh inactive, TDP1 block inactive and TDP1 cell CPT inactive.
Screening CCN1C(=O)[C@@H]2[C@@H](c3ccc(-c4ccc(OC)cc4)cc3)N3CCCC[C@@]3(C(=O)OC)[C@@H]2C1=O returned HepG2 tox inactive, TDP1 cell noCPT 16.4µM, TGFb inhibitor inactive, IL1B secr inh inactive, TDP1 block inactive and TDP1 cell CPT 25.9µM.
CN1CCOc2cc(S(=O)(=O)N3CCN(c4nc(-c5cccs5)nc5ccccc45)CC3)ccc21 was read as TDP1 cell noCPT inconclusive, TDP1 block inactive and TDP1 cell CPT inactive.
COc1cc(C2c3c([nH]c(=O)[nH]c3=O)Nc3ccc4ccccc4c32)ccc1O (configuration not stated) was read as HepG2 tox inactive, TDP1 cell noCPT inactive, TGFb inhibitor inactive, IL1B secr inh -97, TDP1 block inactive and TDP1 cell CPT inactive.
For COc1ccc(OC)c(NC(=O)c2c(NCc3sccc3C)sc3c2CCCCC3)c1 the results were HepG2 tox inactive, TDP1 cell noCPT 2.6µM, TGFb inhibitor inactive, TDP1 block inactive and TDP1 cell CPT 7.3µM.
For CCOC(=O)c1scc(-c2ccccc2)c1S(=O)(=O)Nc1ccccc1OC the results were HepG2 tox inactive, TDP1 cell noCPT 21µM, TGFb inhibitor inconclusive, TDP1 block inactive and TDP1 cell CPT 18µM.
`CCCCCN(C(=O)CCC(=O)OCc1cc(C)ccc1C)c1c(N)n(CCCC)c(=O)[nH]c1=O` gave HepG2 tox inactive, TDP1 cell noCPT 26µM, TGFb inhibitor inactive, IL1B secr inh -63, TDP1 block inactive and TDP1 cell CPT 23µM.
COc1ccccc1CNC(=O)c1c(O)nc2c(C)cccn2c1=O was read as HepG2 tox inactive, TDP1 cell noCPT inconclusive, TGFb inhibitor inconclusive, TDP1 block inactive and TDP1 cell CPT inactive.
Screening CCOC(=O)c1sc2c(c1C)C(c1cccs1)C1=C(CCCC1=O)N2 (configuration not stated) returned HepG2 tox inactive, TDP1 cell noCPT 16.4µM, TGFb inhibitor inactive, IL1B secr inh inactive, TDP1 block inactive and TDP1 cell CPT inconclusive.
COc1ccc(Nc2cc(Nc3ccccc3)ncn2)cc1 was read as HepG2 tox inactive, TDP1 cell noCPT inactive, TGFb inhibitor inactive, IL1B secr inh inactive and TDP1 cell CPT inactive.
`Cc1ccc([C@@H]2C[C@H]3[C@@H](CN2S(=O)(=O)c2ccc(Cl)cc2)C(=O)C[C@@H](c2ccccc2)N3S(=O)(=O)c2ccc(C)cc2)cc1` gave HepG2 tox inactive, TDP1 cell noCPT inactive, TGFb inhibitor inactive, IL1B secr inh inactive and TDP1 cell CPT inactive.
`Cc1ccc(S(=O)(=O)N2CCCC2CNC(=O)C(=O)Nc2ccc(F)cc2F)cc1` (configuration not stated) gave HepG2 tox inactive, TDP1 cell noCPT 14.6µM, TGFb inhibitor inactive, IL1B secr inh inactive, TDP1 block inactive and TDP1 cell CPT 23.1µM.
`O=C(Nc1ccc2c(c1)OCO2)c1cc(-c2cccnc2)nc2ccccc12` gave HepG2 tox inactive, TDP1 cell noCPT inconclusive, TGFb inhibitor inactive, IL1B secr inh inactive, TDP1 block inactive and TDP1 cell CPT inactive.
Screening CN1CCC(N2CCN(C3CN(Cc4ccc(F)cc4)S(=O)(=O)C3)CC2)CC1 (configuration not stated) returned HepG2 tox inactive, TDP1 cell noCPT inactive, TGFb inhibitor inactive, IL1B secr inh inactive and TDP1 cell CPT inactive.
CCOc1ccc2[nH]c3c(NCC(C)C)ncnc3c2c1 was read as HepG2 tox inactive, TDP1 cell noCPT 26µM, TGFb inhibitor inactive, IL1B secr inh inconclusive and TDP1 cell CPT inconclusive.
COc1ccc(-c2nc(CSCC(=O)N3CCc4ccccc4C3)c(C)o2)cc1OC was read as HepG2 tox inactive, TDP1 cell noCPT 21µM, TGFb inhibitor inactive, IL1B secr inh inconclusive, TDP1 block inactive and TDP1 cell CPT inconclusive.
`COc1ccc(C)cc1NC(=O)c1cc(S(=O)(=O)N2CCC(C)CC2)ccc1F` gave HepG2 tox inactive, TDP1 cell noCPT 20.6µM, TGFb inhibitor inactive, TDP1 block inactive and TDP1 cell CPT 16.4µM.
`Cc1cccc(C(=O)Nc2c(C(=O)NCc3ccc(Cl)cc3)sc3nc(C)cc(C)c23)c1` gave HepG2 tox inactive, TDP1 cell noCPT 26µM, TGFb inhibitor inconclusive, TDP1 block inactive and TDP1 cell CPT 16µM.
`Cn1ncc2c(=S)[nH]c(=S)[nH]c21` gave TDP1 cell noCPT inconclusive, IL1B secr inh inactive and TDP1 cell CPT inconclusive.
Screening COc1ccc(OC)c(S(=O)(=O)NCCS(=O)(=O)N2CCN(c3ccccc3F)CC2)c1 returned HepG2 tox inactive, TDP1 cell noCPT inconclusive, TGFb inhibitor inconclusive, TDP1 block inactive and TDP1 cell CPT inconclusive.
Screening CCOc1ccc(Cl)cc1-c1cc(C(=O)Nc2cc(OC)c(OC)c(OC)c2)[nH]n1 returned HepG2 tox inactive, TDP1 cell noCPT 16µM, TGFb inhibitor inconclusive, IL1B secr inh inactive and TDP1 cell CPT 21µM.
